Experimental findings from publication PMC4336329 (PLoS ONE, 2015) are described below.

The whole screen tested about 310,000 compounds, of which about 14,000 (4.5%) showed an effect of 50% or more. Effects have a minus sign here. What follows is part of a selection rich in strong results, with near analogues and random picks from the rest.
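Further: peak tail current of the secondary pulse compared with the same well before compound.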

The target in the experiment is human ether-à-go-go-related gene (hERG) potassium channel (human, UniProt Q12809). The experiment can be described thus: primary screen, population patch clamp on CHO cells stably expressing hERG; higher = less effect of the substance.
Chain of human ether-à-go-go-related gene (hERG) potassium channel (Q12809 whole entry, looked up): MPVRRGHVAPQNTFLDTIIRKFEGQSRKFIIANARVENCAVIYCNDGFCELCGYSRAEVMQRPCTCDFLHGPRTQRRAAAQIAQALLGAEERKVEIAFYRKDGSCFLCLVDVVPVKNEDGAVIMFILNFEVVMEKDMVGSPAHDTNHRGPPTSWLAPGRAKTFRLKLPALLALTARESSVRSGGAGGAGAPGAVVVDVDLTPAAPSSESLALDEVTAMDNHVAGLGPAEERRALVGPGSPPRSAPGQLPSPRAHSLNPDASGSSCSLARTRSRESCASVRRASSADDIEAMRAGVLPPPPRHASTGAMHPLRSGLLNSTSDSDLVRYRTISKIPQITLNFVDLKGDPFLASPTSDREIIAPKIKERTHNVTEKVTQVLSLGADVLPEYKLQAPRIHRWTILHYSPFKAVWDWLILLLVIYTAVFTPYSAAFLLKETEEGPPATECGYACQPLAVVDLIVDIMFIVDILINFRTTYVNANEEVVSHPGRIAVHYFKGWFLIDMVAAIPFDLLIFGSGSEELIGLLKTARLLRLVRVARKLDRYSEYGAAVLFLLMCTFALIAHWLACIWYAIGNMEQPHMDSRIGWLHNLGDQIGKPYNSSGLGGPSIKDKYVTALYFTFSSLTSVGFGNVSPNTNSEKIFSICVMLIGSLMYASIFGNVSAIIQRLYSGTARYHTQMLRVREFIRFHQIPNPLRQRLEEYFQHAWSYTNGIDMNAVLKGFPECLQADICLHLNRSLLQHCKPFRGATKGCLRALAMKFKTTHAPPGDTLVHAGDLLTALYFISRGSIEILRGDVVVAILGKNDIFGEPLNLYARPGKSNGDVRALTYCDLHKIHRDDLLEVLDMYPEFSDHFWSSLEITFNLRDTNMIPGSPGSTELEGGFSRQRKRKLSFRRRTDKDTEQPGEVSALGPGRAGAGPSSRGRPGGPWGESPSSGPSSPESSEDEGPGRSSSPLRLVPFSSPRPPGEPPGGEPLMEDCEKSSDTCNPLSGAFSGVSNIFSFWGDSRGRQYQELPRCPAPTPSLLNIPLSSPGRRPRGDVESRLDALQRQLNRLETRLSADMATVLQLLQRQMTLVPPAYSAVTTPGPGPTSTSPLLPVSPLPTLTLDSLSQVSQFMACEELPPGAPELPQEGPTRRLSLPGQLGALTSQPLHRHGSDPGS
In the case of `Cc1ccc(-c2nc(N)n(S(C)(=O)=O)n2)cc1`, the “hERG current change (%, negative = inhibition) at 10uM” value is on record as 7.05%.

Take `Cc1nn(Cc2ccccc2Cl)c(C)c1C(=O)N1CCN(c2ccccc2)CC1`: the “hERG current change (%, negative = inhibition) at 10uM” value is recorded as -58.6%.

Turning to `CCc1nc(NCCN2CCOCC2)c2oc3ccccc3c2n1.Cl`, the “hERG current change (%, negative = inhibition) at 10uM” value is given as -28.2%.

`CCOC(=O)CCSCC(=O)Nc1cc(C)on1`: the “hERG current change (%, negative = inhibition) at 10uM” value is on record as -3.91%.

`CCC(C(=O)Nc1ccc(C(=O)O)cc1NC(=O)C(CC)c1ccccc1)c1ccccc1` (stereo not drawn): the “hERG current change (%, negative = inhibition) at 10uM” value is 9.71%.

For the molecule `COc1ccc(OC)c(Nc2nc(C)nc3c2oc2ccccc23)c1`, the “hERG current change (%, negative = inhibition) at 10uM” value is recorded as 5.02%.

For the molecule `CCC1CCCCN1C(=O)Cn1c(=O)n(CCC(=O)NCc2ccco2)c(=O)c2sccc21` (stereo not drawn), the “hERG current change (%, negative = inhibition) at 10uM” value turned out to be -6.12%.

For the molecule `CC(C)NC(=O)N1CCN(c2ccncc2S(=O)(=O)N2CCCCC2)CC1`, the “hERG current change (%, negative = inhibition) at 10uM” value is given as 5.19%.

`O=C(C1CCOCC1)N1CCCC(N2CCN(c3ccc(F)cc3)CC2)C1` (stereo not drawn): the “hERG current change (%, negative = inhibition) at 10uM” value was -3.64%.

`Cc1ccc(NC(=O)COc2coc(CN3CCN(c4ccccc4)CC3)cc2=O)cc1`: the “hERG current change (%, negative = inhibition) at 10uM” value is reported as 1.7%.

With `Br.COc1ccc(OCC(=O)NN2Cc3ccccc3C2=N)cc1`, the “hERG current change (%, negative = inhibition) at 10uM” value is given as -18.1%.

As for `Cc1ccc(OCc2nc(C#N)c(N3CCCC3)o2)cc1`, the “hERG current change (%, negative = inhibition) at 10uM” value is recorded as -62.8%.

`CNC(=S)N/N=C/c1ccc(N2CCOCC2)s1`: the “hERG current change (%, negative = inhibition) at 10uM” value was 51.6%.

Consider `CN(Cc1ccc(OC(F)F)cc1)C(=O)c1ccc2c(=O)n3c(nc2c1)CCC3`, for which the “hERG current change (%, negative = inhibition) at 10uM” value was -33.3%.

Regarding `CCOC(=O)c1[nH]c2c(c1C)C(=O)CC(c1ccc(OC)c(OC)c1)C2` (stereo not drawn), the “hERG current change (%, negative = inhibition) at 10uM” value is -9.84%.

On to `Cc1cc(C)n(-c2cc(N3CCN(S(=O)(=O)c4ccc(C)c(C)c4)CC3)ccc2[N+](=O)[O-])n1`, for which the “hERG current change (%, negative = inhibition) at 10uM” value turned out to be 15%.

For the molecule `Cc1ccc(S(=O)(=O)N2CCCC2CNC(=O)C(=O)NC2CCCC2)cc1` (stereo not drawn), the “hERG current change (%, negative = inhibition) at 10uM” value is -40.3%.

As for `Nn1c(SCC(=O)Nc2c(F)cc(F)cc2Br)nnc1C1CCCCC1`, the “hERG current change (%, negative = inhibition) at 10uM” value came to 3.21%.

With `Cc1ccc(C(=O)NCN2CCN(c3ccc(F)cc3)CC2)cc1`, the “hERG current change (%, negative = inhibition) at 10uM” value is reported as -28.9%.

With `O=C(Nc1ccccc1)c1cc2ccccc2o1`, the “hERG current change (%, negative = inhibition) at 10uM” value is reported as -7.55%.

Turning to `c1ccc(CC2CCN(C3=Nc4cccc5cccc3c45)CC2)cc1`, the “hERG current change (%, negative = inhibition) at 10uM” value is listed as -80%.

With `O=C(CSc1cn(Cc2cccc(F)c2)c2ccccc12)NCc1ccc(F)cc1`, the “hERG current change (%, negative = inhibition) at 10uM” value is listed as 9.86%.

For `O=C(Cc1ccccc1)N1CCN(CC2CC=CCC2)CC1` (stereo not drawn), the “hERG current change (%, negative = inhibition) at 10uM” value was -3.05%.

`O=C(CCc1nnc2ccc(NCc3ccccc3)nn12)N1CCC2(CC1)OCCO2`: the “hERG current change (%, negative = inhibition) at 10uM” value is 14.4%.

For the molecule `CCOCCNC(=O)c1ccc2c3c(cccc13)CC2`, the “hERG current change (%, negative = inhibition) at 10uM” value is reported as 3.39%.

As for `CCN(CC)CCCn1c2c(c(SCC(=O)Nc3ccc4c(c3)OCO4)nc1=O)CCC2`, the “hERG current change (%, negative = inhibition) at 10uM” value is given as -44.6%.

With `CN(C)S(=O)(=O)c1cccc(NC(=O)COC(=O)CNC(=O)c2cccc([N+](=O)[O-])c2)c1`, the “hERG current change (%, negative = inhibition) at 10uM” value was found to be -39.6%.

For the molecule `COC(=O)c1[nH]c2ccccc2c1NC(=O)Oc1ccccc1`, the “hERG current change (%, negative = inhibition) at 10uM” value is recorded as 12%.

With `CCCCCn1c(CN2CCN(c3cccc(Cl)c3)CC2)nc2c1c(=O)[nH]c(=O)n2C`, the “hERG current change (%, negative = inhibition) at 10uM” value is reported as -63.3%.

Turning to `CCOC(=O)c1ccc(NC(=O)COc2ccccc2CNCCO)cc1`, the “hERG current change (%, negative = inhibition) at 10uM” value came to -24%.

As for `CCc1ccccc1Nc1cc(C(=O)NCc2ccccn2)c2ccccc2n1`, the “hERG current change (%, negative = inhibition) at 10uM” value is listed as -57.8%.

`CCCCOP(=O)(c1ccc(N(C)C)cc1)C(O)c1ccc(C(C)C)cc1` (stereo not drawn): the “hERG current change (%, negative = inhibition) at 10uM” value was -13%.

On to `CCOc1ccc(-n2c(SCC(N)=O)nc3c(c2=O)SCC3)cc1`, for which the “hERG current change (%, negative = inhibition) at 10uM” value is reported as 12%.

As for `COc1ccc(NC(C)=O)cc1NC(=O)CN1CCN(C2c3ccccc3-c3ccccc32)CC1`, the “hERG current change (%, negative = inhibition) at 10uM” value is given as 3.55%.

For `CCOc1ccc(NC(=O)N2CCCC2C(=O)NCC2CCCO2)cc1` (stereo not drawn), the “hERG current change (%, negative = inhibition) at 10uM” value is given as 18.5%.

Take `S=C(NCc1ccc(Cl)cc1)NC1CCN(Cc2ccccc2)CC1`: the “hERG current change (%, negative = inhibition) at 10uM” value is given as -41.8%.

Turning to `CCOC(=O)N1CCN(C(=O)c2ccc3c(=O)n(Cc4ccc(Cl)cc4)c(=S)[nH]c3c2)CC1`, the “hERG current change (%, negative = inhibition) at 10uM” value is reported as 4.36%.

For the molecule `CCOc1ccc2oc(C(=O)NC(C)(C)CC)c(C)c2c1`, the “hERG current change (%, negative = inhibition) at 10uM” value turned out to be -3%.

In the case of `O=C(Cc1ccccc1F)OCC(=O)N1CCN(C(=O)c2ccco2)CC1`, the “hERG current change (%, negative = inhibition) at 10uM” value is given as -22.6%.

In the case of `COc1ccc(C(C)N2CC34C=CC(O3)C(C(=O)O)C4C2=O)cc1` (stereo not drawn), the “hERG current change (%, negative = inhibition) at 10uM” value was determined as 8.42%.

Consider `Cc1ccc(NC(=O)CSc2nc3ccccc3c(=O)n2CCCN2CCCCC2)cc1Cl`, for which the “hERG current change (%, negative = inhibition) at 10uM” value is -73.7%.

Take `O=C(c1cc2ccccc2oc1=O)N(Cc1ccc2c(c1)OCO2)Cc1ccco1`: the “hERG current change (%, negative = inhibition) at 10uM” value is -59.3%.
